This note sets out measurements from PubChem BioAssay (NCATS).

Records with an inconclusive call do not appear. Where a call stands in place of a potency, no number is given. Activity calls are given as the source filed them. Unless noted, calls follow the shape of the dose curve; as a rule, active = well fitted inhibition curve with a large enough effect; inconclusive = small, poorly fitted or top-dose-only effect; inactive = no such curve, though single readings can be large or run the other way.

For one experiment, the target named is Aldehyde dehydrogenase, mitochondrial (Homo sapiens) (UniProt P05091). Description: qHTS for Inhibitors of the Aldehyde Dehydrogenase Family (ALDH2) Validation screens (AID 2061302; active = well fitted inhibition curve with a large enough effect; title and protocol of this record describe different tests; also: potency is read from the fitted curve at half-maximal effect). Conditions: ALDH inhibition qHTS; series mostly up to 42.6 µM. A general note: In qHTS, concentration-response curves come from the screen itself.
In the case of `CC1COc2c(N3CCN(C)CC3)c(F)cc3c(=O)c(C(=O)O)cn1c23` (centres undefined), the Potency result was “inactive”. Same read-out and setting: the result for `CCN1CCCC1CNC(=O)c1cc(S(=O)(=O)CC)c(N)cc1OC` (centres undefined) reads “inactive”; that for `Cc1ccc(N(CC2=NCCN2)c2cccc(O)c2)cc1`, “inactive”; that for `CCn1cc(C(=O)O)c(=O)c2cc(F)c(N3CCNC(C)C3)c(F)c21` (centres undefined), “inactive”.

Consider `CC(C[N+](C)(C)C)OC(N)=O` (centres undefined), for which the Potency entry was “inactive”.

Take `CC(C)(Oc1ccc(C2CC2(Cl)Cl)cc1)C(=O)O` (centres undefined): the Potency entry was “inactive”. Consider `NC(=O)c1ncn([C@@H]2O[C@H](CO)[C@@H](O)[C@H]2O)n1`, for which the Potency result was “inactive”. Same read-out and setting: the result for `CN(C)CCC=C1c2ccccc2C=Cc2ccccc21` reads “inactive”. On the same count and under the same terms, the result for `CN1CCC(=C2c3ccccc3C=Cc3ccccc32)CC1` reads “inactive”; that for `CC(C)c1ccc2c(c1)c(SC(C)(C)C)c(CC(C)(C)C(=O)O)n2Cc1ccc(Cl)cc1`, “inactive”. Consider `CN[C@H](CC(C)C)C(=O)N[C@H]1C(=O)N[C@@H](CC(N)=O)C(=O)N[C@H]2C(=O)N[C@H]3C(=O)N[C@H](C(=O)N[C@H](C(=O)O)c4cc(O)cc(O)c4-c4cc3ccc4O)[C@H](O)c3ccc(c(Cl)c3)Oc3cc2cc(c3O[C@@H]2O[C@H](CO)[C@@H](O)[C@H](O)[C@H]2O[C@H]2C[C@](C)(N)[C@H](O)[C@H](C)O2)Oc2ccc(cc2Cl)[C@H]1O`, for which the Potency result is “inactive”. On the same count and under the same terms, the result for `Oc1ccc2ccccc2c1SSc1c(O)ccc2ccccc12` reads 14.1 µM (active); that for `CC[C@H](C)C(=O)O[C@H]1CCC=C2C=C[C@H](C)[C@H](CC[C@@H]3C[C@@H](O)CC(=O)O3)[C@H]21`, “inactive”.

Take `O=c1c(-c2ccc(O)cc2)coc2cc(O)cc(O)c12`: the Potency entry was “inactive”. For `CC(=O)N1CCN(c2ccc(OC[C@H]3CO[C@](Cn4ccnc4)(c4ccc(Cl)cc4Cl)O3)cc2)CC1`, the Potency entry is “inactive”. Still for that read-out and setting: the result for `O=C(CCc1ccc(O)cc1)c1c(O)cc(O)cc1O` reads “inactive”; that for `Cc1cnc(C(=O)NCCc2ccc(S(=O)(=O)NC(=O)NC3CCCCC3)cc2)cn1`, “inactive”. In the case of `NCCCCNCCCN`, the Potency result is “inactive”. As to `C1COC(NC(C2CC2)C2CC2)=N1`, the Potency result is “inactive”.

The next experiment addresses Retinaldehyde dehydrogenase 3 (Homo sapiens) (UniProt P47895). In words: qHTS for Inhibitors of the Aldehyde Dehydrogenase Family (ALDH1A3) Validation screen (AID 2061312). Also: nearly all actives have a fitted effect of over 45% in size. As to conditions: ALDH1A3 enzyme inhibition qHTS validation, fluorescence; series mostly up to 84.7 µM.
Regarding `Cc1cc(C(C)(C)C)cc(C)c1CC1=NCCN1`, the Potency entry is “inactive”. On the same count and under the same terms, the result for `COc1ccc(CCN(C)CCCC(C#N)(c2ccc(OC)c(OC)c2)C(C)C)cc1OC` (centres undefined) reads “inactive”. The same measure, in the same setting: the same measure for `Cc1cc(C)c(/C=C2\C(=O)Nc3ccccc32)[nH]1`: “inactive”; for `Cc1cc(Cl)ccc1OCCCC(=O)NO`: “inactive”; for `NCCc1ccc(O)c(O)c1`: “inactive”. As for `Clc1ccc(C(c2ccc(Cl)cc2)n2cc[n+](CC(OCc3ccc(Cl)cc3Cl)c3ccc(Cl)cc3Cl)c2)cc1` (centres undefined), the Potency entry is “inactive”. Same read-out and setting: the result for `O=C1CCC(N2C(=O)c3ccccc3C2=O)C(=O)N1` (centres undefined) reads “inactive”; that for `CC(C)Cc1ccc(C(C)C(=O)O)cc1` (centres undefined), “inactive”; that for `NC(N)=NC(=O)c1nc(Cl)c(N)nc1N`, “inactive”. The same measure, in the same setting: the same measure for `CN1CCC(=C2c3ccccc3CC(=O)c3sccc32)CC1`: “inactive”; for `OC(CCN1CCCCC1)(c1ccccc1)C1CC2C=CC1C2` (centres undefined): “inactive”. For the molecule `Oc1ccc(/C=C/c2cc(O)cc(O)c2)cc1`, the Potency entry was “inactive”. Same read-out and setting: the result for `COc1cc(SC)ccc1C(=O)N1CCC(Cc2ccccc2)CC1` reads “inactive”. Same read-out and setting: the result for `CS(=O)(=O)Nc1ccc([N+](=O)[O-])cc1Oc1ccccc1` reads “inactive”; that for `Nc1nc(N)c(N=O)c(OCC2CCCCC2)n1`, “inactive”.

As for `Nc1nc2c(ncn2COCCO)c(=O)[nH]1`, the Potency entry was “inactive”.

`O=C(c1ccc(OCCN2CCCCC2)cc1)c1c(-c2ccc(O)cc2)sc2cc(O)ccc12`: the Potency entry was “inactive”.

Take `C[C@H]1O[C@@H](n2cc(F)c(=O)[nH]c2=O)[C@H](O)[C@@H]1O`: the Potency result is “inactive”. Still for that read-out and setting: the same measure for `Nc1c2c(nc3ccccc13)CCCC2`: “inactive”; for `NC12CC3CC(CC(C3)C1)C2`: “inactive”; for `Cc1cccc(-c2[nH]c(C(C)(C)C)nc2-c2ccc3nccnc3c2)n1`: “inactive”.

As for `CC1COc2c(N3CCN(C)CC3)c(F)cc3c(=O)c(C(=O)O)cn1c23` (centres undefined), the Potency entry is “inactive”. On the same count and under the same terms, the result for `CCN1CCCC1CNC(=O)c1cc(S(=O)(=O)CC)c(N)cc1OC` (centres undefined) reads “inactive”.

In the case of `Cc1ccc(N(CC2=NCCN2)c2cccc(O)c2)cc1`, the Potency result was “inactive”. On the same count and under the same terms, the result for `CCn1cc(C(=O)O)c(=O)c2cc(F)c(N3CCNC(C)C3)c(F)c21` (centres undefined) reads “inactive”; that for `CC(C[N+](C)(C)C)OC(N)=O` (centres undefined), “inactive”. Still for that read-out and setting: the result for `CC(C)(Oc1ccc(C2CC2(Cl)Cl)cc1)C(=O)O` (centres undefined) reads “inactive”. Regarding `NC(=O)c1ncn([C@@H]2O[C@H](CO)[C@@H](O)[C@H]2O)n1`, the Potency result was “inactive”.

On to `CN(C)CCC=C1c2ccccc2C=Cc2ccccc21`, for which the Potency result was “inactive”. Consider `CN1CCC(=C2c3ccccc3C=Cc3ccccc32)CC1`, for which the Potency result was “inactive”. Consider `CC(C)c1ccc2c(c1)c(SC(C)(C)C)c(CC(C)(C)C(=O)O)n2Cc1ccc(Cl)cc1`, for which the Potency result is “inactive”. Regarding `CN[C@H](CC(C)C)C(=O)N[C@H]1C(=O)N[C@@H](CC(N)=O)C(=O)N[C@H]2C(=O)N[C@H]3C(=O)N[C@H](C(=O)N[C@H](C(=O)O)c4cc(O)cc(O)c4-c4cc3ccc4O)[C@H](O)c3ccc(c(Cl)c3)Oc3cc2cc(c3O[C@@H]2O[C@H](CO)[C@@H](O)[C@H](O)[C@H]2O[C@H]2C[C@](C)(N)[C@H](O)[C@H](C)O2)Oc2ccc(cc2Cl)[C@H]1O`, the Potency result is “inactive”. In the case of `Oc1ccc2ccccc2c1SSc1c(O)ccc2ccccc12`, the Potency entry is “inactive”.

For the molecule `CC[C@H](C)C(=O)O[C@H]1CCC=C2C=C[C@H](C)[C@H](CC[C@@H]3C[C@@H](O)CC(=O)O3)[C@H]21`, the Potency result is “inactive”.

As to `O=c1c(-c2ccc(O)cc2)coc2cc(O)cc(O)c12`, the Potency result was “inactive”. On the same count and under the same terms, the same measure for `CC(=O)N1CCN(c2ccc(OC[C@H]3CO[C@](Cn4ccnc4)(c4ccc(Cl)cc4Cl)O3)cc2)CC1`: “inactive”.

In the case of `O=C(CCc1ccc(O)cc1)c1c(O)cc(O)cc1O`, the Potency result is “inactive”. For `Cc1cnc(C(=O)NCCc2ccc(S(=O)(=O)NC(=O)NC3CCCCC3)cc2)cn1`, the Potency entry was “inactive”. The same measure, in the same setting: the same measure for `NCCCCNCCCN`: “inactive”. Same read-out and setting: the result for `C1COC(NC(C2CC2)C2CC2)=N1` reads “inactive”.
